The list is not random: actives were taken first. Their share in the collection is about 1.1%.
HTR5A ag: HTR5A agonism, opioid heterodimer counter-screen; HTR5A agonist assay, luminescence, cell-based; actives 0.61% (n = 340,000); activation, % at 9.3 µM; P47898; AID 504692; in the data active means activation mostly above about 9.5%, no sharp cut-off; inactive means mostly below about 7.6%
Target sequence (P47898 whole entry, looked up): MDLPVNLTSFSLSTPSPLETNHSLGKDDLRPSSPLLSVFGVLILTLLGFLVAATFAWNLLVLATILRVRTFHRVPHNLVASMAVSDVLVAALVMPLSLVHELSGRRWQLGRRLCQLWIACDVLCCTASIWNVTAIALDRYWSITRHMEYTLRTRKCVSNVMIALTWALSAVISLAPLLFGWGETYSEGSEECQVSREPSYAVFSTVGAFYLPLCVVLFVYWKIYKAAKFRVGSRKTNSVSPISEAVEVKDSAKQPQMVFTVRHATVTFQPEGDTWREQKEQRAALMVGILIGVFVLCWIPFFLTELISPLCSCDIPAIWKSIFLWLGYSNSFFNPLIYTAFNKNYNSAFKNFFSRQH
OPRM1-OPRD1 inv: inverse agonists of human mu-delta opioid receptor heterodimerization; cell-based MOR-DOR heterodimer luminescence, inverse agonism; inhibition, % at 9.3 µM; actives 0.21% (n = 340,000); in the data active means inhibition above about 22%, passing the limit was not always enough
MOR-DOR ag-1: OPRM1-OPRD1 heterodimerization agonism; cells, luminescence; P35372+P41143; AID 504326; actives 0.3% (n = 340,000); activation, % at 9.3 µM
HTR5A inv ctr: HTR5A inverse agonism, opioid heterodimer counter-screen; inhibition, % at 9.3 µM; P47898; HTR5A cell line, luminescence; actives 0.083% (n = 340,000); in the data active means inhibition mostly above about 23%, no sharp cut-off; inactive means mostly below about 18%
MOR-DOR ag-2: opioid heterodimer agonism, HTR5A counter-screen. shares compounds with HTR5A ag. U2OS counter-screen cells, complementation luminescence, 3 h. activation, % at 9.3 µM. actives 13% (n = 800)
HTR5A ag confirm: HTR5A (human) agonism, confirmation | shares compounds with HTR5A ag | HTR5A agonist cell assay, luminescence | activation, % at 9.3 µM | actives 17% (n = 800) | AID 504915; in the data active means activation above about 17%
Of the large screens only hits and unclear results are named; the others gave an inactive call (follow-up assays come after a bar, where shown); ! = a repeat was not active. Unless noted, no stated cut-off is given here; in the data, active means activation above about 18%; inactive means the rest.

CC1=C(C(=O)Nc2cccc(C(=O)NC3CCCC(C)C3C)c2)SCCO1 (stereo not given)	none
COc1ccccc1C(=O)NC(=O)COC(=O)C1CC1C (stereo not given)	none
Cc1ccnc(NC(=O)c2cccc3ccccc23)c1	HTR5A ag 17 | MOR-DOR ag-2 inactive | HTR5A ag confirm inactive
O=C(CSc1ccc(-c2ccc(F)cc2)nn1)NCc1ccco1	HTR5A ag 19 | MOR-DOR ag-2 inactive | HTR5A ag confirm inactive
Cc1nn(CCC(=O)NNC(=S)Nc2ccc([N+](=O)[O-])cc2)c(C)c1[N+](=O)[O-]	none
CC(C(=O)N(C)Cc1cccc(F)c1)N1CCN(S(=O)(=O)c2ccc3c(c2)OCCCO3)CC1 (stereo not given)	none
Oc1ccc(N2CCN(c3ncnc4sc(-c5ccccc5)cc34)CC2)cc1	HTR5A ag 25.7 | MOR-DOR ag-2 inactive | HTR5A ag confirm inactive
Oc1cccc2ccc(Nc3ccccn3)nc12	HTR5A ag 15.5 | MOR-DOR ag-2 inactive | HTR5A ag confirm inactive
C=CCOc1ccc(/C=C/C(=O)OCc2csc(CC(=O)Nc3ccccc3C)n2)cc1	HTR5A ag 19.6 | MOR-DOR ag-2 33.5 | HTR5A ag confirm inactive
O=C(O)c1cccc(N/N=C(\N=Nc2ccccc2)c2ccccc2)c1	none
CCN(CC)CCNC(=O)c1cc2c(=O)n(CC)c3ccccc3c2s1	none
CN(CC(=O)NC1CCN(Cc2ccccc2)CC1)S(=O)(=O)c1ccc(Br)s1	HTR5A ag 14.8 | MOR-DOR ag-2 inactive | HTR5A ag confirm inactive
COC(=O)CCC(=O)OC1(C)C(=O)C2=CN(CCc3c[nH]c4ccccc34)C(c3ccc(OC)cc3)=CC2=C(Br)C1=O (stereo not given)	HTR5A ag 38 | MOR-DOR ag-2 86 | HTR5A ag confirm inactive
COc1ccccc1NCC(=O)N/N=C(\C)c1ccc(Br)s1	HTR5A ag 46 | MOR-DOR ag-2 inactive | HTR5A ag confirm 36
O=C(CC1CC2CCC1C2)OCC(=O)c1c[nH]c2ccccc12 (stereo not given)	HTR5A ag 15 | MOR-DOR ag-2 inactive | HTR5A ag confirm inactive
CC1Cc2ccccc2N1C(=O)COC(=O)c1n[nH]c(=O)c2ccccc12 (stereo not given)	HTR5A ag 40 | MOR-DOR ag-2 inactive | HTR5A ag confirm inactive
NC(=O)c1ccccc1NC(=O)CCCc1ccccc1	none
CN1CCc2c(sc(NC(=O)C3COc4ccccc4O3)c2C(N)=O)C1 (stereo not given)	HTR5A ag 17 | MOR-DOR ag-2 inactive | HTR5A ag confirm 52
Oc1ccc(CNc2ccccc2)c2cccnc12	none
O=C(Cc1ccc(Br)cc1)NCCc1ccc(Cl)cc1Cl	HTR5A ag 16.1 | MOR-DOR ag-2 inactive | HTR5A ag confirm inactive
CCS(=O)(=O)Nc1ccc(C(=O)CC2(O)C(=O)Nc3ccc(Br)cc32)cc1 (stereo not given)	none
O=C(/C=C/c1cccc(Cl)c1)NCc1cccs1	none
Cn1cccc1C(C#N)(CC#N)c1cccc(F)c1C#N (stereo not given)	none
CCN(CC)CCOCCOC(=O)C1(c2ccccc2)CCCC1	none
COc1ccc(OCc2n(CC(=O)OC3CC(C)CCC3C(C)C)c3ccccc3[n+]2C)cc1 (stereo not given)	HTR5A ag 21 | MOR-DOR ag-2 inactive | HTR5A ag confirm inactive
CC(C(=O)NC1C=CS(=O)(=O)C1)N1C(=O)/C(=C/c2cccc(Cl)c2)SC1=S (stereo not given)	HTR5A ag 15 | MOR-DOR ag-2 38 | HTR5A ag confirm inactive
COc1ccccc1C(=O)COC(=O)C1(C)CC1(Cl)Cl (stereo not given)	none
COc1ccc(-c2cc(-c3c(O)c(OC)c4occc4c3OC)[nH]n2)cc1	HTR5A ag 15 | MOR-DOR ag-2 inactive | HTR5A ag confirm inactive
O=C(CN1C(=O)NC(c2ccc(F)cc2)C1=O)Nc1ccc2c(c1)OCCO2 (stereo not given)	none
CCOC(=O)N1CCc2c(sc(NC(=O)C3COc4ccccc4O3)c2C(N)=O)C1 (stereo not given)	HTR5A ag 44.4 | MOR-DOR ag-2 inactive | HTR5A ag confirm 59.6
NC(=O)CCCn1c(C(=O)c2ccc(Cl)cc2)c2ccc([N+](=O)[O-])cc2[n+]1[O-]	none
C=CCNC(=O)c1ccccc1NC(=O)C1CC(=O)N(C(C)C)C1 (stereo not given)	HTR5A ag 16 | MOR-DOR ag-2 inactive | HTR5A ag confirm inactive
Cc1cc(C(C)(C)C)cc(C)c1CC1=NCCN1	HTR5A ag 90 | MOR-DOR ag-2 inactive | HTR5A ag confirm 90
CCOc1cc(S(=O)(=O)N2CCCCCC2)ccc1F	HTR5A ag 20 | MOR-DOR ag-2 inactive | HTR5A ag confirm inactive
CC(=O)Nc1ccc(NC(=O)CSc2nnc(-c3cccs3)n2C)cc1	none
c1ccc(Nc2ccccc2Nc2ccccn2)nc1	none
O=C1C(C=NCCCN2CCCC2=O)=C(O)c2ccccc21	HTR5A ag 18 | MOR-DOR ag-2 28 | HTR5A ag confirm inactive
O=C(CSc1nnc(SCc2ccccc2)s1)N/N=C/c1ccc(Cl)cc1Cl	none
COC(=O)CCCC(=O)NC1CCCc2c1cnn2-c1ccc(F)cc1F (stereo not given)	none
CCN(CC(=O)NCc1cccs1)CC(=O)Nc1cccc(S(N)(=O)=O)c1	none
Cc1c(NC(=O)Oc2ccccc2)sc(=S)n1C	HTR5A ag 15 | MOR-DOR ag-2 inactive | HTR5A ag confirm 43
N#CC(C#N)=C1CCCc2sccc21	none
Cc1ccc(OCCn2c(C)c(/C=N/n3cnnc3)c3ccccc32)cc1	HTR5A ag 20.9 | MOR-DOR ag-2 inactive | HTR5A ag confirm inactive
Cc1ccc(S(=O)(=O)N(CCCc2c(C)nc[nH]c2=O)c2ccccc2)cc1	none
OC(COC(c1ccccc1)c1ccccc1)CN1CCN(c2cccc(Cl)c2)CC1 (stereo not given)	none
O=C1OCCC1Sc1nnc(-c2cccs2)n1Cc1ccccc1 (stereo not given)	HTR5A ag 15 | MOR-DOR ag-2 inactive | HTR5A ag confirm inactive
Cc1ccc(S(=O)(=O)NCCC(=O)NCC(c2cccs2)N(C)C)cc1 (stereo not given)	none
Cc1ccc(S(=O)(=O)NN=C2C3CC4CC(C3)CC2C4)cc1	HTR5A ag 15 | MOR-DOR ag-2 inactive | HTR5A ag confirm inactive
CC(C)C(OC(=O)CN1C(=O)c2ccccc2C1=O)C(=O)NC1CCCCC1 (stereo not given)	HTR5A ag 15 | MOR-DOR ag-2 inactive | HTR5A ag confirm inactive
Cc1ccc(C(=O)CSc2nc3cccnc3n2C)cc1	none
CCCCCCCCCCCCCCCC[n+]1cccc2ccccc21	HTR5A ag 20 | MOR-DOR ag-2 494 | HTR5A ag confirm inactive

Screening data: PubChem, The Scripps Research Institute Molecular Screening Center
